# Rows were chosen to be rich in hits. Some 6.2% of all compounds tested hit in one or more screens of this group.
# ATXN viability = Viability Counterscreen for Primary qHTS for Inhibitors of ATXN expression; S2 cells (HEK-293 line with an ATXN2-luciferase reporter) viability, CellTiter-Fluor protease fluorescence, 24 h; Potency, µM (top dose mostly 56.7 µM), usual class: cytotoxic; 400,000 compounds, 0.49% hits; note: nearly all actives have a fitted effect of over 40% in size
# ATXN2 expr inh = Primary qHTS for Inhibitors of ATXN expression; HEK-293 ATXN2-luciferase reporter, luminescence, 24 h; Potency, µM (highest dose often 57 µM), for inactives: top-dose activity change, negative = inhibition, actives largely listed as inhibitors; AID 1745845, 2022; 360,000 compounds, 0.72% hits; note: % is set by controls: 0 for no effect and ±100 for the full control effect; nearly all actives have a fitted effect of over 55% in size
#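 ATXN2-luciferase reporter cells (luciferase flanked by upstream and downstream ATXN2 gene portions) were treated 24 h at 37 °C with compounds at up to 57 uM. SteadyGlo luminescence gave expression; GF-AFC fluorescence gave viability.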
# HT1080NT lethal = qHTS for induction of synthetic lethality in tumor cells producing 2HG: qHTS for the HT-1080-NT fibrosarcoma cell line; 360,000 compounds, 1.6% hits; HT-1080-NT fibrosarcoma viability, CellTiter-Glo ATP luminescence, 48 h; Potency, µM (series often up to 46.1 µM), without a hit: top-dose activity, negative = less viability, actives largely listed as cytotoxic;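 note: NT is the 2HG producing partner of a matched IDH1 knockdown line; 0% = DMSO-treated cells and -100% = media-only wells without cells; nearly all actives have a fitted effect of over 55% in size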
#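 Viability of the 2HG-overproducing fibrosarcoma line after 48 hours of compound exposure at 37 degrees C was determined by luminescence with CellTiter-Glo, and concentration-effect curves were then fitted and categorized.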
# KB-V1 cytotox = qHTS assay for MDR1-selective chemotherapeutics: Primary screen using the drug-selected MDR subline cells KB-V1. 400,000 compounds, 3.4% hits. KB-V1 MDR cells viability, CellTiter-Glo, 72 h. AID 1347076, 2019. Potency, µM (series often up to 46.1 µM), most hits filed as cytotoxic; note: % is set by controls: 0 for no effect and ±100 for the full control effect; nearly all actives have a fitted effect of over 60% in size
#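 In this primary screen, KB-V1 cells overexpressing P-gp are incubated with library compounds (lowest to highest concentration) for 72 h at 37 degrees C before a luminescent ATP viability read.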
# HT1080 IDH1KD tx = qHTS for induction of synthetic lethality in tumor cells producing 2HG: qHTS for the HT-1080-IDH1KD cell line | HT-1080 IDH1 knockdown viability, ATP luminescence, 48 h | Potency, µM (titrated, usually from 46.1 µM), without a hit: at the highest dose activity, negative = toxicity, most hits filed as cytotoxic | AID 686971, 2013 | 360,000 compounds, 2% hits;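 note: 0% = DMSO wells and -100% = cell-free medium wells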
#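 Luminescent ATP read-out (CellTiter-Glo, 10 min at room temperature) after 48 h compound exposure at 37 °C gave viability of IDH1-knockdown HT-1080 cells. Activity was normalised to DMSO and cell-free wells, then fitted as concentration-response curves.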
# KB-3-1 tox = qHTS assay for MDR1-selective chemotherapeutics: Primary screen using the parental adenocarcinoma cell KB-3-1. KB-3-1 viability, CellTiter-Glo ATP luminescence, 72 h. Potency, µM (highest dose often 46.1 µM), most hits filed as cytotoxic. 400,000 compounds, 1.4% hits. AID 1347075, 2019; note: % is set by controls: 0 for no effect and ±100 for the full control effect; nearly all actives have a fitted effect of over 60% in size
#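 Screening of KB-3-1 cells (DMEM, 10% FBS, phenol-red free) ran from lowest to highest compound concentration; after 72 h at 37 °C viability was read luminescently and curves fitted.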
# * marks the source's active call; other numbers are inactive results; i = inactive; ? = inconclusive; . = no result given; ! = not confirmed by another sample; [ ] = another dose, or the depositor's remark. Calls come from the whole dose curve; as a rule, active = well fitted curve in the direction sought with a large enough effect; inconclusive = small, poorly fitted or top-dose-only effect, or another doubt; inactive = no such curve, though single readings can be large; an effect the other way counts as inactive or inconclusive. Potency is the fitted concentration of half-maximal effect.
SMILES,ATXN viability,ATXN2 expr inh,HT1080NT lethal,KB-V1 cytotox,HT1080 IDH1KD tx,KB-3-1 tox
NC(=O)Nc1ccc(C(=O)OCC(=O)Nc2cccc(S(=O)(=O)NC3=NCCCCC3)c2)cc1,i,.,-5%,i,1%,i
COc1ccc(S(=O)(=O)NCCc2sc(-c3cccnc3)nc2C)c(F)c1,i,6%,.,?,.,i
C=C(C)CNC(=S)NNC(=O)c1ccc(Br)cc1,i,-4%,18%,?,16%,i
CC12CCC(=O)N1C(C(=O)Oc1cccc(F)c1)CS2 (stereo not drawn),i,.,13%,i,8%,i
Cn1c(CNc2ccc(Cl)cc2)nc2ccccc21,i,69%,-17%,21µM*,-2%[9.24 µM],i
CC1(C)CC(=O)c2cc(C(=O)NCCc3ccccc3)c(=O)[nH]c2C1,.,.,.,i,.,?
CC(=NO)C1CCC2C3CCC4=CC(=NO)CCC4(C)C3C(=O)CC12C (stereo not drawn),i,-20%,-1%,i,-9%,?
Cc1cc(NC(=O)CSc2nnc3c(C)cc4c(C)ccc(C)c4n23)no1,?,-16%,6.3µM*,3.3µM*,6.3µM*,i
Cc1c(C(=O)NCc2ccc(F)cc2)sc2ncnc(NCC3CCCO3)c12 (stereo not drawn),i,.,.,.,.,.
CSC(=NC(C)c1ccccc1)NS(=O)(=O)c1cccs1 (stereo not drawn),i,-5%,-3%,23µM*,-6%,?
COc1ccccc1CN(Cc1nc2ccccc2c(=O)[nH]1)C(=O)Nc1cccc(C)c1,i,37%,7.1µM*,?,3.5µM*,i
COc1ccc(OC)c(-c2nnc3n(CCc4ccccc4)c(=O)c4ccccc4n23)c1,i,29%,.,i,.,i
N=c1c2c(-c3ccccc3)c(-c3ccccc3)oc2ncn1CCN1CCOCC1,i,-23%,?,?,?,?
C=CCNc1ncnc2c1[nH]c1ccccc12,i,-20%,-2%,i,-11%,?
Cn1cc(C(=O)Nc2ccc(Cl)cc2)c(C(F)(F)F)n1,i,.,1%,i,1%,i
CC(C)N(Cc1nccn1C)C(=O)C1CCC(=O)N(CCc2ccccc2)C1 (stereo not drawn),i,.,3%,i,1%,i
COc1ccc(-n2c(SCC(=O)NCc3ccccc3)nc3c([nH]c4ccccc43)c2=O)cc1,i,2%,.,i,.,i
COc1cc(/C=C2\CCC/C(=C\c3ccc(O)c(OC)c3)C2=O)ccc1O,.,?,18µM*,?,5.8µM*,?
COc1ccc(C(NC(C)=O)c2cc(Cl)c3cccnc3c2O)cc1 (stereo not drawn),i,4.5µM*,?,i,12µM*,?
CC(C)(C)NC(=O)C1c2ccccc2OCC(=O)N1Cc1ccco1 (stereo not drawn),i,12%,21%,i,20%,i
CN(C)CCNc1nc2sc3c(c2c(=O)n1CCc1ccccc1)CCCCC3,.,.,-24%,21µM*,?,i
CCCCOc1cccc(C(=O)NC(=S)Nc2cccnc2)c1,i,-2%,-3%,18µM*,1%,i
COc1ccccc1N1C(=O)c2ccccc2NC1c1ccncc1 (stereo not drawn),?,-18%,12%,i,8%,i
CC(C)[C@H](C(=O)Nc1ccc(C(=O)NO)cc1)c1ccccc1,.,76%,.,.,.,.
O=C1c2ccccc2C(=O)C1c1ccc2ccccc2n1,i,?,?,2.6µM*!,?,i
SMILES,ATXN viability,ATXN2 expr inh,HT1080NT lethal,KB-V1 cytotox,HT1080 IDH1KD tx,KB-3-1 tox
CC1(C)C2CCC1(CS(=O)(=O)Nc1ccc(S(=O)(=O)NC3CCCCC3)cc1)C(=O)C2 (stereo not drawn),i,-5%,-7%,16µM*,-9%,i
COc1cccc(NC(=O)/C=C/c2ccc(S(=O)(=O)N3CCOCC3)cc2)c1,i,22µM*,2%,i,-2%,i
O=C(CCl)NCCCN(C(=O)C(Cl)Cl)c1ccc([N+](=O)[O-])cc1,32µM*,.,?,?,?,i
COc1ccccc1-n1cnc2cc(NC(=O)c3ccco3)ccc21,i,53%,11µM*,?,?,?
NC(N)=N/N=C/c1cccc(Cl)c1Cl,i,-28%,23µM*,?,21µM*,?
CC(C)(C)c1ccc(-n2ncc3c2CCCC3NC(=O)CN2CCCC2=O)cc1 (stereo not drawn),i,-12%,?,8.2µM*,1%,?
COc1ccc(C2Nc3ccccc3C(=O)N2Cc2ccccc2)cc1CSc1ccccn1 (stereo not drawn),i,-6%,0%,4.6µM*,6%,i
CC(=O)Oc1ccc2ccccc2c1C(NC(=O)Cc1ccccc1)c1ccc(Cl)cc1 (stereo not drawn),?,?,?,?,18µM*,?
COC(=O)c1sc2ccccc2c1-n1cccc1C(=O)C(=O)Nc1ccc(C)cc1,i,1%,-6%,9.2µM*,-6%[9.24 µM],?
Cc1cccc(OCC(=O)Nc2ccc(Cl)c(-c3nc4ncccc4o3)c2)c1C,?,?,.,i,.,i
COc1cc(-c2noc(CCCC(=O)Nc3cccnc3)n2)cc(OC)c1OC,i,1%,-1%,?,5%,i
COc1cc(NC(=O)c2ccc(C)c(Cl)c2)ccc1NC(=O)c1cc2ccccc2o1,i,4%,.,i,.,i
CC(=O)Nc1cccc(OCc2ccc(S(=O)(=O)Cc3ccccc3)cc2)c1,i,4%,-1%,18µM*,-7%,i
O=S(=O)(Nc1cc(Sc2cccc3cccnc23)c(O)c2ccccc12)c1ccc(F)cc1,4µM*,?,23µM*,?,21µM*,3.3µM*
CCN(CC)CCNC(=O)c1cc2c(-c3ccc(Cl)cc3)nn(C)c2s1,.,28µM*,18µM*,?,18µM*,?
COc1ccccc1NC(=O)C1CCCCN1S(=O)(=O)c1ccc(F)cc1 (stereo not drawn),i,-9%,-4%,5.2µM*,1%,i
Cc1cnc(-n2ncc(C(=O)NCc3ccncc3)c2C(C)C)nc1-c1ccc(F)cc1,i,.,.,.,.,.
CCc1nc2c(sc3nc4c(cc32)COC(C)(C)C4)c(=O)n1Cc1ccco1,i,7%,?,12µM*,13%[9.24 µM],?

# Compound activity (PubChem)
